Tau fibril FP – inhibitors of human tau fibril formation | AID 1468 | actives 0.39% (n = 280,000) | K18 P301L tau heparin fibrillization, Alexa594 FP, 6 h | Potency, µM (titrated, usually from 57.7 µM), for the others: at the highest dose activity, negative = inhibition, usual class: inhibitors; further: nearly all actives have a fitted effect of over 55% in size
Target sequence (P10636 561-689 P618L limits assumed): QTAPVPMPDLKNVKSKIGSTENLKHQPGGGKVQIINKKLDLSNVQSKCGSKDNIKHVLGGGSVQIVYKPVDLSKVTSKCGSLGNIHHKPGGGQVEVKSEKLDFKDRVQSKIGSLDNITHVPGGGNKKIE
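Steps: dispense K18 P301L tau (15 uM plus 0.24 uM Alexa 594 tracer, final) in pH 7 sodium acetate; add compound; add heparin (20 uM final); incubate 6 hr, 37 C; add ThT (30 uM final); after 1 hr ambient, read FP.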
HPGD inh – HPGD (human) dehydrogenase inhibition. actives 4.3% (n = 150,000). Potency, µM, without a hit: at the highest dose activity change, negative = inhibition, actives largely listed as inhibitors. purified HPGD, NADH fluorescence kinetic, PGE2 substrate. P15428; active means well fitted inhibition curve with a large enough effect, not every such curve was filed as active; inconclusive means small, poorly fitted or top-dose-only effect, or another doubt; inactive means no such curve, though single readings can be large or run the other way
Target sequence (P15428 whole entry, looked up): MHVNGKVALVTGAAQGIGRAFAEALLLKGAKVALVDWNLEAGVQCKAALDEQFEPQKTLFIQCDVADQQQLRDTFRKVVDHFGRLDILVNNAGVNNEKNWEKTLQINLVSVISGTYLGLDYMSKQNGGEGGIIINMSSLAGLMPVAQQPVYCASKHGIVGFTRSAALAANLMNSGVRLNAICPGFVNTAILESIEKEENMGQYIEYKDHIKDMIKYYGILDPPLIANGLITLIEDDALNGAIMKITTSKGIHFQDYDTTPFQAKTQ
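NADH formation kinetics: reaction with 30 uM PGE2 and 1 mM NAD+ (final), 20 nM enzyme, Tris-HCl pH 8 with Tween 20, after 15 min compound preincubation at room temperature. Fluorescence change, last versus first of five reads.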
ALDH1A1 inh – inhibitors of human aldehyde dehydrogenase 1A1 | P00352 | Purified ALDH1A1, NADH fluorescence, propionaldehyde substrate | Potency, µM (top dose mostly 75.3 µM), for the others: at the highest dose activity, negative = inhibition, most hits filed as inhibitors | actives 7.3% (n = 220,000); active means well fitted inhibition curve with a large enough effect, not every such curve was filed as active; inconclusive means small, poorly fitted or top-dose-only effect, or another doubt; inactive means no such curve, though single readings can be large or run the other way;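 further: plate controls were no enzyme wells and a reference inhibitor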
Tau fluor cs – counter-screen for tau fibril formation inhibitors. tau K18 P301L Alexa594 fluorescence, heparin fibrillization. Potency, µM (titrated, usually from 57.7 µM), inactives show top-dose activity change, negative = decrease. actives 0.93% (n = 280,000). AID 1463; further: nearly all actives have a fitted effect of over 55% in size
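Human tau K18 P301L (15 uM unlabeled, 0.24 uM Alexa 594-labeled) in 100 mM sodium acetate pH 7 with 20 uM heparin, 6 hr at 37 C. ThT 30 uM added, 1 hr ambient; Alexa 594 FP and total fluorescence read at 555/632 nm.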
Tau fibril ThT – inhibitors of human tau fibril formation, thioflavin T binding | Potency, µM (series often up to 57.4 µM), without a hit: at the top dose activity, negative = inhibition, hits mostly inhibitors | recombinant tau K18 P301L (four-repeat tau fragment), heparin-induced fibrillization, ThT fluorescence | actives 2.1% (n = 270,000); further: nearly all actives have a fitted effect of over 55% in size
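Heparin-induced (20 uM) aggregation of recombinant human K18 P301L tau, 15 uM unlabeled with 0.24 uM labeled, pH 7 acetate buffer, 6 hr at 37 C with compound. Fibrils quantified by 30 uM ThT fluorescence after 1 hr ambient incubation.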
JMJD2E inh – blocks human JMJD2E demethylase activity; AID 2147; B2RXH2; Potency, µM (series often up to 57.1 µM), for inactives: top-dose activity change, negative = inhibition, most hits filed as inhibitors; actives 1.6% (n = 230,000); JMJD2E catalytic domain, FDH-coupled NADH fluorescence (FDH is formaldehyde dehydrogenase);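 further: 0% = wells with enzyme and -100% = buffer wells without enzyme; nearly all actives have a fitted effect of over 50% in size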
Target sequence (B2RXH2 1-337 limits assumed): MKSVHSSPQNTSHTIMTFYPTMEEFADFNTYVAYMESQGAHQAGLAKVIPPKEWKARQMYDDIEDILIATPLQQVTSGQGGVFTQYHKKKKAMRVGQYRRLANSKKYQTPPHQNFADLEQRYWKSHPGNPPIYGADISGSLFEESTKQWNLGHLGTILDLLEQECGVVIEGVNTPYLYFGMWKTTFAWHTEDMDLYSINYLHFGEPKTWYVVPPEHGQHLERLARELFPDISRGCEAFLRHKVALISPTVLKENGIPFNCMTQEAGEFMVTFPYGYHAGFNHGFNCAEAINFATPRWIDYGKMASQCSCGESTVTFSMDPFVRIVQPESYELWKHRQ
* = called active by the depositor; [ ] = dose if it differs, or a comment. An excerpt weighted towards active compounds, which were near 9.9% of everything screened. Unless noted, the call rests on the fitted dose curve; in most records, active means well fitted curve in the direction sought with a large enough effect; inconclusive means small, poorly fitted or top-dose-only effect, or another doubt; inactive means no such curve, though single readings can be large; an effect the other way counts as inactive or inconclusive. Unless noted, on the % scale 0 is the no-effect control and ±100 the full control effect; potency means the concentration at half of the fitted maximal effect.

Results for COc1ccc(C2C(C(=O)N3CCOCC3)CCC(=O)N2c2ccc(OC)cc2)cc1 (stereo not given) ?
Tau fibril FP: 4.0%; HPGD inh: -11.1%; ALDH1A1 inh: 14.1µM*; Tau fluor cs: 7.4%; Tau fibril ThT: 5.3%; JMJD2E inh: 3.3%

Results for Cc1ccccc1-c1nc2cc(NC(=O)COc3ccc(F)cc3)ccc2o1 ?
Tau fibril FP: inconclusive; Tau fluor cs: -12.3%; Tau fibril ThT: inconclusive

How did COc1cc(NC(=O)CSc2ncnc3c2cnn3Cc2ccccc2)cc(OC)c1 do in these assays?
Tau fibril FP: inconclusive; HPGD inh: -16.2%; ALDH1A1 inh: inconclusive; Tau fluor cs: inconclusive; Tau fibril ThT: -12.5%; JMJD2E inh: 4.9%

How did CCO[C@H]1OC(C(=O)NCc2ccccc2)=C[C@@H](c2ccc3c(c2)OCO3)[C@@H]1CCCO do in these assays?
Tau fibril FP: -7.4%; ALDH1A1 inh: 7.5%; Tau fluor cs: -8.4%; Tau fibril ThT: -4.2%; JMJD2E inh: 7.9%

How did CCn1c(SCC(=O)Nc2cc(C)on2)nnc1-c1c[nH]c2ccccc12 do in these assays?
Tau fibril FP: 5.1%; ALDH1A1 inh: 28.2µM*; Tau fluor cs: -2.4%; Tau fibril ThT: -3.0%; JMJD2E inh: 11.2%

Results for COC(=O)C1=C(C)Nc2nnnn2C1c1cc(OC)ccc1OC (stereo not given) ?
Tau fibril FP: -13.5%; ALDH1A1 inh: 2.5%; Tau fluor cs: 1.6%; Tau fibril ThT: -3.6%; JMJD2E inh: -5.8%

How did COc1cccc(OCC(=O)Nc2nnc3n2CCS3)c1 do in these assays?
Tau fibril FP: -2.5%; Tau fluor cs: -4.1%; Tau fibril ThT: -1.3%

Results for COc1ccc(CCNCc2c(C(=O)O)c(C)n(Cc3c(F)cccc3Cl)c2C)cc1OC ?
Tau fibril FP: -1.3%; Tau fluor cs: -14.6%; Tau fibril ThT: -8.6%

What do the screens show for `C/C(CC(=O)NC1CCCC1)=N\NC(=O)Cc1cccs1`?
Tau fibril FP: 1.7%; HPGD inh: -1.2%; ALDH1A1 inh: 4.4%; Tau fluor cs: 7.6%; Tau fibril ThT: -1.0%; JMJD2E inh: 16.3%

Results for O=C1c2ccccc2NC(c2ccc(-c3cccc([N+](=O)[O-])c3)o2)N1O (stereo not given) ?
Tau fibril FP: 11.4%; HPGD inh: 17.8µM*; ALDH1A1 inh: 14.1µM*; Tau fluor cs: -21.7%; Tau fibril ThT: inconclusive; JMJD2E inh: inconclusive

Results for NC(=O)Cc1ccc(C(=O)c2ccc(F)cc2)s1 ?
Tau fibril FP: 10.6%; ALDH1A1 inh: 3.2%; Tau fluor cs: 4.9%; Tau fibril ThT: -0.8%; JMJD2E inh: 0.4%

How did COc1ccc(NC(=O)N/C=C/c2ccco2)cc1 do in these assays?
Tau fibril FP: -13.5%; ALDH1A1 inh: 28.2µM*; Tau fluor cs: -28.1%; Tau fibril ThT: inconclusive; JMJD2E inh: -4.0%

How did COc1ccc(N2CCN(c3nc(=S)n(-c4ccccc4)c(C)c3C(C)=O)CC2)cc1 do in these assays?
Tau fibril FP: inconclusive; HPGD inh: -13.2%; ALDH1A1 inh: inconclusive; Tau fluor cs: -24.0%; Tau fibril ThT: 28.2µM*; JMJD2E inh: -12.7%

Results for Cc1cc(=O)n(Cc2cccc(Cl)c2)c2c1c(C)nn2C ?
Tau fibril FP: 4.5%; Tau fluor cs: -1.2%; Tau fibril ThT: inconclusive

Results for N#C/C(=C\c1cccn1-c1ccccc1)C(=O)NC1CCCCC1 ?
Tau fibril FP: 3.3%; HPGD inh: -19.2%; ALDH1A1 inh: 7.08µM*; Tau fluor cs: -17.6%; Tau fibril ThT: -11.2%; JMJD2E inh: -2.2%

Results for CC(C)CN1C(=O)c2ccc(C(=O)Nc3c[nH]c(=O)[nH]c3=O)cc2C1=O ?
Tau fibril FP: 5.6%; ALDH1A1 inh: inconclusive; Tau fluor cs: -2.6%; Tau fibril ThT: -5.3%; JMJD2E inh: -19.5%

What do the screens show for `Cc1ccc(OCCC(=O)Nc2ccc(F)c(Cl)c2)cc1`?
Tau fibril FP: inconclusive; HPGD inh: -6.0%; ALDH1A1 inh: 8.7%; Tau fluor cs: -20.6%; Tau fibril ThT: 3.4%; JMJD2E inh: -0.5%

How did O=C(N/N=C/c1ccccn1)NC12CC3CC(CC(C3)C1)C2 do in these assays?
Tau fibril FP: 2.6%; Tau fluor cs: -1.9%; Tau fibril ThT: -4.4%; JMJD2E inh: 6.9%

What do the screens show for `CCc1nnc(NCC(=O)N2CCc3ccccc32)s1`?
Tau fibril FP: 8.8%; HPGD inh: -9.2%; ALDH1A1 inh: 25.1µM*; Tau fluor cs: inconclusive; Tau fibril ThT: -13.9%; JMJD2E inh: 0.2%

What do the screens show for `CN(Cc1ccc(F)cc1)S(=O)(=O)c1nnc(NC(=O)c2ccccc2Br)s1`?
Tau fibril FP: 2.7%; Tau fluor cs: -7.4%; Tau fibril ThT: -2.3%

What do the screens show for `CCOC(=O)N1CCC(N2C(=O)c3ccccc3C2Nc2ccc(S(=O)(=O)N(CC)CC)cc2)CC1` (stereo not given)?
Tau fibril FP: 7.2%; ALDH1A1 inh: 0.199µM*; Tau fluor cs: -7.4%; Tau fibril ThT: -10.6%; JMJD2E inh: 8.2%

How did CCOC(=O)c1cc2c(nc1N)CCCC2 do in these assays?
Tau fibril FP: 4.3%; Tau fluor cs: -1.8%; Tau fibril ThT: -5.5%; JMJD2E inh: inconclusive

Results for CCOC(=O)CNC(=S)n1cnc(N)n1 ?
Tau fibril FP: -1.2%; ALDH1A1 inh: 31.6µM*; Tau fluor cs: -1.6%; Tau fibril ThT: -13.0%; JMJD2E inh: -7.8%

Results for O=C(Cc1ccc(NC(=O)N2CCCCc3ccccc32)cc1)Nc1ccccc1Br ?
Tau fibril FP: 5.0%; Tau fluor cs: -1.1%; Tau fibril ThT: -14.8%

What do the screens show for `COC(C(=O)Nc1cccc([N+](=O)[O-])c1)c1ccccc1` (stereo not given)?
Tau fibril FP: 6.5%; ALDH1A1 inh: 20µM*; Tau fluor cs: 5.3%; Tau fibril ThT: 1.6%; JMJD2E inh: -2.9%

What do the screens show for `Cc1cc(C(=O)N/N=C2\CC(=O)CC(C)(C)C2)c(C)n1-c1ccccc1`?
Tau fibril FP: 0.8%; HPGD inh: -21.6%; ALDH1A1 inh: inconclusive; Tau fluor cs: 3.4%; Tau fibril ThT: 2.9%; JMJD2E inh: 0.5%
